In the library only some 8% were active in any assay of this set; here they are far more common.
LASV entry inh: Lassa virus entry inhibition | hit rate 4.1% among 18,000 | Lassa virus pseudotyped entry inhibition, cell-based qHTS | AID 720533 | Potency, µM (top dose mostly 49.2 µM), actives largely listed as inhibitors
MARV entry inh: blocks Marburg virus binding or cell entry. Potency, µM (highest dose often 49.2 µM), actives largely listed as inhibitors. hit rate 6.5% among 18,000. Marburg virus pseudotype entry/binding inhibition, cell-based
A number is an active result; . = inactive; ? = inconclusive; / = no result shown; ! = a repeat was not active; [ ] = dose if it differs, or a comment. Calls follow the shape of the full dose curve; tested in HEK293 cells.

SMILES | LASV entry inh | MARV entry inh
COc1ccc(-c2[nH]ncc2CN2CCOc3c(cc(-c4cccc(OC)n4)cc3OC)C2)cc1 | . | .
CC(C(O)c1ccccc1)N(C)CCOC(c1ccccc1)c1ccccc1 (configuration not stated) | 14µM | 8.9µM
CC[C@@H](C(=O)[C@@H](C)[C@@H](O)[C@H](C)[C@@H]1O[C@@H]([C@@H](CC)C(=O)O)CC[C@@H]1C)[C@H]1O[C@]2(C=C[C@@H](O)[C@]3(CC[C@@](C)([C@H]4CC[C@](O)(CC)[C@H](C)O4)O3)O2)[C@H](C)C[C@@H]1C | 3.2µM | .
COc1ccc2c(c1)[C@@]1(OCCC=C[C@@H]1C)C(=O)N2Cc1ccc(F)cc1 | .[8.59 µM] | .[8.59 µM]
CCCCCCCCCCCCCCCC[N+](C)(C)Cc1ccccc1 | ? | 25µM
O=C(C1CCCCC1)N1C[C@@H](n2cc(-c3ccc(F)cc3)nn2)[C@@H](O)C[C@@H]1c1ccccc1 | / | .
COCCN1C(=NCCc2cccnc2)NC(c2ccccc2)C(C(=O)OC)=C1C (configuration not stated) | ? | .[8.59 µM]
CN(C(=O)COc1nc2ccccc2s1)c1ccccc1 | . | .
C[C@@]12CC[C@@H]3c4ccc(O)cc4CC[C@H]3[C@H]1CC[C@H]2O | . | .
CC(=O)Oc1c2c(c(CC=C(C)C)c3c1C(=O)C1=CC4CC5C(C)(C)OC(C/C=C(\C)C(=O)O)(C4=O)[C@]15O3)OC(C)(CCC=C(C)C)C=C2 (some centres not stated) | ? | 2.8µM
Cc1ccc(C#C[C@@H]2C=C[C@H](Oc3ccc4c(c3)OCO4)[C@@H](CO)O2)c(C)c1 | .[8.59 µM] | .[8.59 µM]
CN1CC(O)C2=CC(=O)C(=O)C=C21 (configuration not stated) | . | 8.9µM
C[C@@H](Cc1ccccc1)Nc1ncnc2c1ncn2[C@@H]1O[C@H](CO)[C@@H](O)[C@H]1O | . | .
CC(C)=CCCC1(C)C=Cc2c(O)c3c(c(CC=C(C)C)c2O1)OC12C(CC4CC1C(C)(C)OC2(C/C=C(/C)C(=O)O)C4O)C3=O (configuration not stated) | 10µM | .
COc1ccc(-c2nn3ncccc3c2-c2ccnc(Nc3ccc4c(c3)OCCO4)n2)cc1 | ? | 7.05µM
CN(C)CCOc1ccc(-c2cc(-c3ccc4c(c3)CCC4=NO)c(-c3ccncc3)o2)cc1 | / | 2µM
COc1ccc2c(c1OC)C(=O)OC2C1c2cc3c(cc2CCN1C)OCO3 (configuration not stated) | . | .
COc1ccccc1N1CCN(CCCCNC(=O)c2ccc3ccccc3c2)CC1 | . | .
C[C@@H]1COc2cc(F)ccc2S(=O)(=O)N1 | . | .
CCN1C(=O)[C@@H]2[C@H]3[C@H](O)[C@H](O)CC(=NOCC[C@@H]4C=C[C@H](OC(C)=O)[C@@H](COC(C)=O)O4)[C@@H]3CC[C@H]2C1=O | .[8.59 µM] | .[8.59 µM]
COc1cc(CN2CCOc3ccc(CN4CCC(Oc5cccnc5)CC4)cc3C2)ccc1F | . | ?
COc1cc(Nc2nccc(Nc3ccc4c(C)[nH]nc4c3)n2)cc(OC)c1OC | ? | 9.96µM
C/C=C/C/C=C/CCC(=O)[C@H]1O[C@H]1C(N)=O | 16µM | 16µM
O=C1CCCC=C1C(O)COCc1ccccc1 (configuration not stated) | .[8.59 µM] | .[8.59 µM]
CN1C(=O)[C@]23CC4=CC=C[C@H](O)[C@H]4N2C(=O)[C@@]1(CO)SS3 | 2.5µM | 1.4µM
SMILES | LASV entry inh | MARV entry inh
Nc1nc(-c2nn(Cc3ccccc3F)c3ncccc23)ncc1C1CC1 | 0.891µM | 0.562µM
COc1ccc([C@@H]2Sc3ccccc3N(CCN(C)C)C(=O)[C@@H]2OC(C)=O)cc1 | 4.47µM | 28.2µM
COP(=S)(OC)Oc1ccc([N+](=O)[O-])cc1 | ? | 11µM
O=C1Nc2cccc(Br)c2[C@@]12O[C@H](COc1ccccc1)CC1=CCCC12 (some centres not stated) | .[8.59 µM] | ?
NCCc1ccccn1 | . | .
COC(=O)C1=C(C(=O)OC)[C@@H]2N(Cc3ccccc3)c3ccccc3[C@@]23C[C@@H](C(=O)OC)N(C(=O)NCCBr)C3=N1 | .[8.59 µM] | .[8.59 µM]
C=C1CCC(O)C/C1=C/C=C1\CCC[C@@]2(C)C(C(C)/C=C/C(C)C(C)C)CC[C@@H]12 (some centres not stated) | . | .
COc1cccc([C@@H]2Oc3ccc(Br)cc3C(=O)[C@@H]2OC(=O)N[C@H]2CCCc3ccccc32)c1 | .[8.59 µM] | .[8.59 µM]
O=C(CCCN1CCC2(CC1)C(=O)N(Cc1cccc(F)c1)CN2c1ccccc1)c1ccc(F)cc1 | 16µM | 8.9µM
C=C1CC[C@H](O)CC1=C/C=C1\CCC[C@]2(C)[C@@H]([C@H](C)CC[C@@H](O)C(C)(C)O)CC[C@@H]12 | 16µM | .
CCN1C(=NCc2ccc(OC)cc2)NC(c2cccc(C(F)(F)F)c2)C(C(=O)OC)=C1C (configuration not stated) | .[8.59 µM] | .[8.59 µM]
c1ccc2c(c1)Sc1ccccc1N2CC1CN2CCC1CC2 (configuration not stated) | ? | 13µM
COCC=CC1=CC2=CC(=O)C(C)(OC(=O)c3cnc4ccccc4n3)C(=O)C2=CN1CCc1c[nH]c2ccccc12 (configuration not stated) | .[8.59 µM] | .[8.59 µM]
C=CCOc1ccccc1OCC(O)CNC(C)C (configuration not stated) | . | .
CN(C)c1ccc2c(-c3ccccc3)c3ccc(=[N+](C)C)cc-3oc2c1 | 3.2µM | 2.5µM
COC(=O)CC=C[C@@H](C)[C@H](OC)c1ccccc1Br | ? | 0.596µM!
CCC(O)c1ccccc1 (configuration not stated) | . | .
COc1ccc2[nH]cc(CCNc3ncncc3-c3ccccc3CN(C)C)c2c1 | . | ?
CC(=O)c1ccc(C(=O)NCC2Cc3cccc(-c4ncccn4)c3O2)cc1 (configuration not stated) | . | ?
COCOc1ccc(Br)cc1C(=O)C=Cc1ccc2c(c1)OCO2 | .[8.59 µM] | .[8.59 µM]
O=c1nc2ccccc2c2n1C[C@H](CN1CCN(c3ccccc3)CC1)N2 | . | .
COC(=O)[C@@H]1CC[C@H](C)[C@@H](c2ccc(C)cc2)N1C(=O)c1ccc(C=NO[C@H](C)CN2CCCc3nc(C)c(C)cc32)cc1 | .[8.59 µM] | ?
COC(=O)/C(C)=C\CC12OC(C)(C)C3CC(C=C4C(=O)c5c(OC)c6c(c(CC=C(C)C)c5OC431)OC(C)(CCC=C(C)C)C=C6)C2=O (configuration not stated) | 4.5µM | 2.8µM
COc1cc2c(C=O)c3c4c(cc(OC)c(OC)c4c2cc1OC)CCN3C | 15.8µM | ?
CC(=O)C1=C(C)N(Cc2ccco2)C(=O)NC1c1ccccc1 (configuration not stated) | .[8.59 µM] | .[8.59 µM]
SMILES | LASV entry inh | MARV entry inh
O=C(O)c1ccccc1-c1c2ccc(=O)cc-2oc2cc(O)ccc12 | . | .
COc1cccc([C@H]2Oc3ccc(OC)cc3C(=NO[C@@H](C)c3cc(-c4c(C)cc(C)cc4C)no3)[C@H]2O)c1 | .[8.59 µM] | .[8.59 µM]
COc1cccc([C@@H]2Oc3ccc(OC)cc3C(=O)[C@H]2OC(=O)NCCOc2ccccc2)c1 | . | .
CS(=O)(=O)CCNCc1coc(-c2ccc3ncnc(Nc4ccc(OCc5ccccc5)cc4)c3c2)c1 | . | ?
CCC[C@H]1CN(c2ccccc2)C(=O)[C@H]1CC(=O)Nc1ccc(OC)cc1 | . | .
COc1ccc2ncn(-c3cc(OC(C)c4ccccc4C(F)(F)F)c(C(N)=O)s3)c2c1 (configuration not stated) | ? | 0.89µM

Screening data as filed in PubChem BioAssay.
